# Measured values taken from the antibiotic and cytotoxicity screens of Wong et al. (2023).
# Among all 39,000 compounds or so, about 3,300 (8.5%) were called active. Only a selection was taken, and actives are over-represented in it overall.
# System: HepG2
# Assay: cytotoxicity call (relative viability < 0.9)
# Conditions: 10 µM
row,SMILES,cytotoxicity call
1,COc1cc2c(Oc3ccc(NC(=O)C4(C(=O)Nc5ccc(F)cc5)CC4)cc3F)ccnc2cc1OCCCN1CCOCC1,active
2,COc1ccc(NC(=O)N(C)C[C@@H]2OCCCC[C@@H](C)Oc3ccc(NC(=O)c4ccccc4)cc3C(=O)N([C@@H](C)CO)C[C@@H]2C)cc1,inactive
3,Cc1ccc(S(=O)(=O)Nc2ccc3c(c2)C(=O)N([C@@H](C)CO)C[C@H](C)[C@H](CN(C)C(=O)CCC(F)(F)F)OCCCC[C@@H](C)O3)cc1,inactive
4,CC(=O)OCC(=O)NCCCOc1cccc(CN2CCCCC2)c1.Cl,inactive
5,CS(=O)(=O)Nc1ccc2c(c1)[C@H]1C[C@@H](CC(=O)NCC3CC3)O[C@H](CO)[C@H]1O2,inactive
6,COc1ccc([Si](C)(C)[C@H]2[C@H](CC(=O)N3Cc4ccccc4C[C@H]3CO)O[C@@]3(C(=O)N(Cc4ccc(N5C(=O)c6cccc7cccc5c67)cc4)c4ccccc43)[C@@H]2C)cc1,inactive
7,C[C@H]1CN([C@@H](C)CO)C(=O)Cc2cc(NC(=O)Nc3ccc(C(F)(F)F)cc3)ccc2O[C@@H]1CN(C)C(=O)Nc1ccccc1,inactive
8,C[C@@H]1CN([C@H](C)CO)C(=O)c2cc(NC(=O)C3CCCCC3)ccc2O[C@@H](C)CCCCO[C@H]1CN(C)C(=O)c1ccncc1,inactive
9,COc1ccc(S(=O)(=O)Nc2cccc3c2O[C@H](CN(C)Cc2ccc(Oc4ccccc4)cc2)[C@H](C)CN([C@@H](C)CO)C3=O)cc1,active
10,CCS(=O)(=O)N1C[C@]2(C1)CN([C@H](CO)c1c2c2ccc(cc2n1C)OC)C(=O)Nc1cccc(c1)F,inactive
11,C[C@H]1CN([C@@H](C)CO)C(=O)Cc2cc(NC(=O)CCN3CCOCC3)ccc2O[C@H]1CN(C)S(=O)(=O)c1ccc(Cl)cc1,inactive
12,C[C@@H]1CCCCO[C@H](CN(C)S(=O)(=O)c2cccs2)[C@H](C)CN([C@@H](C)CO)C(=O)c2cc(NS(=O)(=O)c3cn(C)cn3)ccc2O1,inactive
13,C[C@H](CO)N1C[C@H](C)[C@H](CN(C)C(=O)NC2CCCCC2)Oc2c(NC(=O)C3CC3)cccc2C1=O,inactive
14,C[C@@H]1CN([C@H](C)CO)C(=O)c2cc(NC(=O)C3CCCCC3)ccc2O[C@@H](C)CCCCO[C@@H]1CN(C)C(=O)c1ccncc1,inactive
15,C[C@H](CO)N1C[C@H](C)[C@H](CN(C)S(=O)(=O)c2ccc(F)cc2)Oc2ccc(NC(=O)Nc3cccc4ccccc34)cc2CC1=O,active
16,O=S(=O)(NCC[C@@H]1CC[C@@H](NS(=O)(=O)c2ccccc2Cl)[C@H](CO)O1)c1ccc(Cl)cc1,inactive
17,C[C@H]1CN([C@@H](C)CO)C(=O)Cc2cc(NC(=O)Nc3cccc4ccccc34)ccc2O[C@@H]1CN(C)S(=O)(=O)c1ccc(Cl)cc1,inactive
18,CNC(=O)C[C@@H]1CC[C@@H]2[C@H](COC[C@H](O)CN2C(=O)c2ccc3c(c2)OCO3)O1,inactive
19,Oc1c(Cl)cc(Cl)cc1Sc1cc(Cl)cc(Cl)c1O,active
20,C[C@@H]1CCCCO[C@H](CN(C)C)[C@H](C)CN([C@H](C)CO)C(=O)c2cc(NC(=O)Nc3ccc(C(F)(F)F)cc3)ccc2O1,active
21,C[C@@H]1CCCCO[C@H](CN(C)C(=O)Nc2ccc(F)cc2)[C@H](C)CN([C@@H](C)CO)C(=O)c2cc(NC(=O)CCC(F)(F)F)ccc2O1,inactive

row,SMILES,cytotoxicity call
1,C[C@@H]1CN([C@@H](C)CO)C(=O)c2cc(NC(=O)Nc3ccc(F)cc3)ccc2O[C@@H]1CN(C)Cc1ccc(-c2ccccc2)cc1,active
2,C[C@@H]1CCCCO[C@H](CN(C)C(=O)Nc2ccc(F)cc2)[C@@H](C)CN([C@H](C)CO)C(=O)c2cc(NS(=O)(=O)c3ccc(F)cc3)ccc2O1,inactive
3,C[C@@H]1CCCCO[C@@H](CN(C)C(=O)Nc2ccc(C(F)(F)F)cc2)[C@@H](C)CN([C@H](C)CO)C(=O)c2cc(NC(=O)c3ccncc3)ccc2O1,inactive
4,CN1C2CCC1CC(OC(c1ccccc1)c1ccccc1)C2.CS(=O)(=O)O (configuration not stated),active
5,C[C@@H](Oc1ccccc1Cl)c1nc2ccc(Cl)cc2[nH]1,inactive
6,Cc1ccc(S(=O)(=O)Nc2ccc3c(c2)CC(=O)N([C@H](C)CO)C[C@@H](C)[C@@H](CN(C)S(=O)(=O)c2c(C)noc2C)O3)cc1,inactive
7,O=C(O)C=Cc1ccc(O)c(O)c1,inactive
8,C[C@@H]1CCCCO[C@@H](CN(C)Cc2ccc(C(F)(F)F)cc2)[C@@H](C)CN([C@@H](C)CO)C(=O)c2cc(NS(=O)(=O)c3cn(C)cn3)ccc2O1,inactive
9,COc1ccc(S(=O)(=O)N(C)C[C@H]2OCCCC[C@H](C)Oc3ccc(NC(=O)NC4CCCCC4)cc3C(=O)N([C@H](C)CO)C[C@@H]2C)cc1,inactive
10,CC1(C)CCC(c2ccc(Cl)cc2)=C(CN2CCN(c3ccc(C(=O)NS(=O)(=O)c4ccc(N[C@@H](CCN5CCOCC5)CSc5ccccc5)c(S(=O)(=O)C(F)(F)F)c4)cc3)CC2)C1,active
11,C[C@@H]1CCCCO[C@H](CN(C)Cc2ccc(Cl)c(Cl)c2)[C@@H](C)CN([C@@H](C)CO)C(=O)c2cc(NC(=O)NC3CCCCC3)ccc2O1,inactive
12,Cc1ccc(S(=O)(=O)N(C)C[C@@H]2Oc3c(NS(=O)(=O)c4cn(C)cn4)cccc3C(=O)N([C@@H](C)CO)C[C@@H]2C)cc1,inactive
13,COC(=O)[C@H](Cc1ccccc1)N1CC2=C[C@@H](C3CC3)n3c(=O)n(C)c(=O)n3[C@H]2[C@@H]1[C@@H](O)CCn1cc(COc2ccccc2/C=C(C)/C=C/C(=O)NO)nn1,inactive
14,C[C@@H]1CN([C@@H](C)CO)C(=O)CCCn2nncc2CO[C@H]1CN(C)Cc1ccc(C(=O)Nc2ccccc2N)cc1,inactive
15,CCC(=O)Nc1ccc2ccccc2c1,inactive
16,Cc1cccnc1[C@@H](NC(=O)C1CCN(Cc2ccc(Cl)c(Cl)c2)CC1)c1ccc(Cl)cc1,active
17,C[C@@H]1CN([C@@H](C)CO)S(=O)(=O)c2ccc(C#Cc3ccccc3F)cc2O[C@@H]1CN(C)CC1CCOCC1,inactive
18,CN1CCN(C)[C@@H](CO)C1,inactive
19,Cc1ccc(S(=O)(=O)N(C)C[C@H]2Oc3ccc(NS(=O)(=O)c4cn(C)cn4)cc3CC(=O)N([C@@H](C)CO)C[C@H]2C)cc1,inactive
20,CCn1c(=O)cc(N2CCC(C)CC2)[nH]c1=O,inactive
21,C[C@H](CO)N1C[C@H](C)[C@@H](CN(C)Cc2ccc(Oc3ccccc3)cc2)Oc2ccc(NC(=O)CCCN(C)C)cc2C1=O,inactive

row,SMILES,cytotoxicity call
1,CN1CCN(C(=O)C[C@H]2CC[C@H]3[C@@H](COC[C@H](O)CN3C(=O)Nc3ccc4c(c3)OCO4)O2)CC1,inactive
2,COc1ccc2c3c(ccc2c1)-c1[nH]c2ccccc2c1CC3,inactive
3,Cc1noc(C)c1NC(=O)N(C)C[C@H]1OCCCC[C@@H](C)Oc2ccc(NS(=O)(=O)c3ccccc3)cc2C(=O)N([C@@H](C)CO)C[C@@H]1C,inactive
4,C[C@@H]1CCCCO[C@H](CN(C)Cc2ccc(C(F)(F)F)cc2)[C@@H](C)CN([C@H](C)CO)C(=O)c2cc(NC(=O)c3ccccc3)ccc2O1,inactive
5,C[C@@H]1CN([C@H](C)CO)C(=O)c2cccc(NS(=O)(=O)c3ccc(F)cc3)c2O[C@@H]1CN(C)Cc1ccncc1,inactive
6,C[C@H]1CN([C@@H](C)CO)C(=O)c2cccc(NS(=O)(=O)c3ccc(Cl)cc3)c2O[C@H]1CN(C)Cc1ccc(-c2ccccc2)cc1,inactive
7,COc1ccc(C(=O)NCc2ccc(OCCN(C)C)cc2)cc1OC,inactive
8,COc1ccc(CN(C)C[C@@H]2OCCCC[C@@H](C)Oc3ccc(NC(=O)Nc4ccc(C(F)(F)F)cc4)cc3C(=O)N([C@@H](C)CO)C[C@H]2C)cc1,active
9,C[C@@H]1CCCCO[C@H](CN(C)S(=O)(=O)c2ccc(F)cc2)[C@H](C)CN([C@@H](C)CO)C(=O)c2cc(NC(=O)NC3CCCCC3)ccc2O1,inactive
10,C[C@H](CO)N1C[C@H](C)[C@@H](CN(C)CC2CCCCC2)OCCCC[C@H](C)Oc2ccc(NC(=O)Nc3ccccc3)cc2C1=O,inactive
11,COc1ccc(CN(C)C[C@H]2OCCCC[C@@H](C)Oc3ccc(NC(=O)Nc4ccc5c(c4)OCO5)cc3C(=O)N([C@@H](C)CO)C[C@@H]2C)cc1,inactive
12,NC(=O)CCC(N)C(=O)O (configuration not stated),active
13,C[C@@H]1CN([C@@H](C)CO)C(=O)c2cc(NC(=O)Cc3ccccc3)ccc2O[C@@H](C)CCCCO[C@H]1CN(C)Cc1ccc(C(F)(F)F)cc1,inactive
14,C[C@@H]1CN([C@H](C)CO)C(=O)c2cccc(NC(=O)Nc3ccc(C(F)(F)F)cc3)c2O[C@@H]1CN(C)C(=O)Nc1ccc(C(F)(F)F)cc1,inactive
15,COc1ccc(S(=O)(=O)N(C)C[C@H]2OCc3cn(nn3)CCCC(=O)N([C@H](C)CO)C[C@H]2C)cc1,inactive
16,Cc1ccc(NC(=O)CC(C)C)cc1,inactive
17,CC(=O)N1[C@@H]2Cn3c(ccc(-c4ccccc4)c3=O)[C@H]1[C@@H](C(=O)N1CCN(C)CC1)[C@@H]2CO,inactive
18,C[C@H]1CN([C@@H](C)CO)C(=O)c2c(c3ccccc3n2C)-c2ccccc2CO[C@@H]1CN(C)Cc1ccccc1,inactive
19,C[C@@H]1CCCCO[C@@H](CN(C)C(=O)Nc2cccc3ccccc23)[C@H](C)CN([C@@H](C)CO)C(=O)c2cc(NC(=O)Nc3ccc(F)cc3)ccc2O1,inactive
20,C[C@H](CO)N1C[C@H](C)[C@H](CN(C)Cc2ccc(C(F)(F)F)cc2)OCCCC[C@H](C)Oc2ccc(NS(=O)(=O)c3cn(C)cn3)cc2C1=O,inactive
21,C[C@H](CO)N1C[C@H](C)[C@H](CN(C)C(=O)Nc2ccc(F)cc2)Oc2ncc(C#Cc3ccc(C(F)(F)F)cc3)cc2C1=O,inactive
